The record followed here is PubChem BioAssay AID2158 (National Center for Advancing Translational Sciences (NCATS), 2009).

Values joined by “and” are separate entries in the source; they are usually repeats but may differ in a detail not shown here. Equal entries are not always repeated. Records with an inconclusive call do not appear. Values without a mark were called inactive. Active and inactive are the calls of the source. Calls come from the whole dose curve; as a rule, active = well fitted inhibition curve with a large enough effect; inconclusive = small, poorly fitted or top-dose-only effect; inactive = no such curve, though single readings can be large or run the other way.
Potency is the fitted concentration of half-maximal effect.

This assay deals with Cruzipain (Trypanosoma cruzi) (UniProt P25779). The assay can be described thus: Confirmation qHTS Assay for Inhibitors of Cruzain.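 For activity change, negative = inhibition: plate controls were uninhibited enzyme control for no effect and buffer wells lacking enzyme for full effect.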 Note: nearly all actives have a fitted effect of over 40% in size. The conditions noted are these: purified cruzain, Z-FR-AMC fluorescence, 0.01% Triton. Put shortly: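 Purified cruzain, 1.5 nM, pre-incubated 15 min at room temperature with compound in 100 mM sodium acetate pH 5.5, 5 mM DTT, 0.01% Triton X-100. Then 2 uM Z-FR-AMC added; AMC fluorescence (ex 360/em 450 nm) increase over 60 s gave reaction progress.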
Cruzipain (Trypanosoma cruzi), sequence (P25779 123-467 limits assumed): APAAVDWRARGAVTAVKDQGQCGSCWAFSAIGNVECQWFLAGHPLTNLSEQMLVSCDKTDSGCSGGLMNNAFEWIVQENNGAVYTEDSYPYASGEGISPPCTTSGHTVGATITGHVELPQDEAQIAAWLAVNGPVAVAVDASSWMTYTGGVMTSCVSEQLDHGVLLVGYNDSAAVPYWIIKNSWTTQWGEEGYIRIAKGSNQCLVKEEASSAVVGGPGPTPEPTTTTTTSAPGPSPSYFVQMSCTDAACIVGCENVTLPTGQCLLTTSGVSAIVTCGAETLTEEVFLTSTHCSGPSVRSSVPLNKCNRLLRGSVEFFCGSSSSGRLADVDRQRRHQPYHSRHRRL
In the case of `c1ccc(CNCc2nnc(-c3cc4ccccc4[nH]3)o2)cc1`, the activity change, negative = inhibition was -1.64%.

As to `O=C(NCc1ccc2c(c1)OCO2)c1ccc2c(c1)N(Cc1c(F)cccc1Cl)C(=O)c1ccccc1S2`, the activity change, negative = inhibition was 3.42%.

Turning to `CCc1ccc(OCCn2c(CCNC(=O)C3CCCCC3)nc3ccccc32)cc1`, the Potency was 2.24 µM (active).

For `Cc1ccccc1OCC(=O)NCC(=O)OCC(=O)c1ccc2ccccc2c1`, the Potency is 14.1 µM (active).

On to `CCc1ccc(-c2nc3c(=O)n(C)c(=O)nc-3n(CC)n2)cc1`, for which the Potency was 2.51 µM (active).

In the case of `Cc1ccc2[nH]c(=O)c(CN(Cc3ccccc3)Cc3nnnn3Cc3ccco3)cc2c1`, the activity change, negative = inhibition was -19.4%.

Take `CCOC(=O)[C@H](CCc1ccccc1)N[C@@H](C)C(=O)N1[C@H](C(=O)O)C[C@H]2CCCC[C@@H]21`: the activity change, negative = inhibition was 0.349%.

For the compound `Cc1nc2cc(-c3ccccc3)nn2c(C)c1CCC(=O)N1CCN(c2ccccc2)CC1`, the activity change, negative = inhibition is -13%.

Take `Cn1nc(-c2ccc(F)cc2)nc2c(=O)n(C)c(=O)nc1-2`: the Potency was 0.631 µM (active).

In the case of `COc1cc2cc(CN(Cc3nnnn3Cc3ccco3)C3CCCCC3)c(=O)[nH]c2cc1OC`, the Potency was 14.1 µM (active).

In the case of `CC/C=C1/N=C2C(=O)N(C)C(=O)N=C2N(C)N1`, the Potency was 0.631 µM (active).

On to `Cc1ccc2[nH]c(=O)c(CN(Cc3cccs3)Cc3nnnn3Cc3ccco3)cc2c1`, for which the activity change, negative = inhibition was -23%.

Turning to `NC(=O)C(OC(=O)CNC(=O)C1CCCCC1)c1ccccc1` (stereo not drawn), the Potency is 2.51 µM (active).

With `OCCN(CCO)c1ccc(C(c2ccccc2Cl)c2ccc(N(CCO)CCO)cc2Cl)c(Cl)c1`, the activity change, negative = inhibition was -15.5%.

As for `CNc1oc(Cc2ccccc2)nc1S(=O)(=O)c1ccccc1`, the Potency is 7.08 µM (active).

For `O=C(CNC(=O)C1CCCCC1)OCC(=O)c1ccc2c(c1)CCC2`, the Potency is 6.31 µM (active).

For the compound `O=C(Cc1nnc(CNC(=O)c2ccccc2)o1)Nc1cc(C(F)(F)F)ccc1Cl`, the activity change, negative = inhibition is -8.68%.

`O=[S+]([O-])(/C=C/c1nc(Nc2cc(F)cc(F)c2)c2ncn(CC(F)F)c2n1)c1ccccc1`: the activity change, negative = inhibition was -11.8%.

In the case of `CCn1cnc2c(Nc3cccc(Cl)c3)nc(C#N)nc21`, the Potency was 0.0141 µM (active).

As to `Cc1ccc(CN(Cc2cc3cc(C)ccc3[nH]c2=O)Cc2nnnn2Cc2ccccc2)cc1`, the activity change, negative = inhibition is -18.6%.

As to `CCN(CC)c1nc(C#N)nc(OC)n1`, the Potency was 7.08 µM (active).

`CC(C)(C)c1ccc(C(=O)NCC(=O)OC(C(=O)Nc2cc(C(F)(F)F)ccc2Cl)c2ccccc2)cc1` (stereo not drawn): the activity change, negative = inhibition is -14%.

Take `CCn1cnc2c(Nc3cc(F)cc(F)c3)nc(C(=O)COc3c(F)c(F)cc(F)c3F)nc21`: the activity change, negative = inhibition was -8.99%.

For the compound `COc1cccc(NC(=O)C(OC(=O)CNC(=O)c2ccccc2)c2ccccc2)c1` (stereo not drawn), the Potency is 12.6 µM (active).

Consider `O=C(NCC1CC1)c1ccc2nc(-c3ccoc3)c(-c3ccoc3)nc2c1`, for which the activity change, negative = inhibition is -15.5%.

For `CCc1ccc(C(=O)COC(=O)CNC(=O)COc2ccccc2)cc1`, the activity change, negative = inhibition was 35.9%.

As to `O=C(Nc1cc(C(F)(F)F)ccc1Cl)C(O)Cc1ccccc1` (stereo not drawn), the activity change, negative = inhibition is -18.4%.

As to `COc1ccccc1CCNC(=O)CNC(=O)c1ccc2ccccc2c1`, the activity change, negative = inhibition was -7.19%.

Turning to `CCCCC(OC(=O)CNC(=O)c1ccccc1)C(=O)Nc1cc(C(F)(F)F)ccc1Cl` (stereo not drawn), the Potency was 8.91 µM (active).

Turning to `CNc1oc(Cc2ccccc2)nc1S(=O)(=O)c1ccc(Cl)cc1`, the Potency was 25.1 µM (active).

As to `c1ccc2cc3c(NCCN4CCOCC4)ccnc3cc2c1`, the activity change, negative = inhibition was -21.6%.

Turning to `Cc1ccccc1OCC(=O)NCC(=O)OC(c1ccccc1)c1ccccc1`, the activity change, negative = inhibition was -14.6%.

Turning to `COc1ccc(-c2cc(C#N)nc(N3CCN(C)CC3)n2)cc1`, the activity change, negative = inhibition is -11.8%.

Regarding `N#Cc1nc(Nc2cc(F)cc(F)c2)c2ncn(C3CCCC3)c2n1`, the Potency was 0.0224 µM (active).

For `CNc1nc(C#N)nc(Nc2ccccc2)n1`, the Potency was 1.26 µM (active).

Turning to `CCN(CC)c1nc(C#N)nc(N(CC)CC)n1`, the Potency was 17.8 µM (active) and 14.1 µM (active).

Consider `CCN1CCN(CCCNC(=O)c2cc3c(s2)-c2ccccc2OC3)CC1`, for which the Potency was 15.8 µM (active).

Take `Cc1ccccc1OCC(=O)NCC(C)NC(=O)COc1ccccc1C` (stereo not drawn): the activity change, negative = inhibition is 36.5%.
